Targets with a hit are over-represented here; the source holds about 8,800 in all. About 0.5% of all pairs of compound and target were hits.

Sequence of UniProt Q6P0Q8 (Q6P0Q8 whole entry, looked up): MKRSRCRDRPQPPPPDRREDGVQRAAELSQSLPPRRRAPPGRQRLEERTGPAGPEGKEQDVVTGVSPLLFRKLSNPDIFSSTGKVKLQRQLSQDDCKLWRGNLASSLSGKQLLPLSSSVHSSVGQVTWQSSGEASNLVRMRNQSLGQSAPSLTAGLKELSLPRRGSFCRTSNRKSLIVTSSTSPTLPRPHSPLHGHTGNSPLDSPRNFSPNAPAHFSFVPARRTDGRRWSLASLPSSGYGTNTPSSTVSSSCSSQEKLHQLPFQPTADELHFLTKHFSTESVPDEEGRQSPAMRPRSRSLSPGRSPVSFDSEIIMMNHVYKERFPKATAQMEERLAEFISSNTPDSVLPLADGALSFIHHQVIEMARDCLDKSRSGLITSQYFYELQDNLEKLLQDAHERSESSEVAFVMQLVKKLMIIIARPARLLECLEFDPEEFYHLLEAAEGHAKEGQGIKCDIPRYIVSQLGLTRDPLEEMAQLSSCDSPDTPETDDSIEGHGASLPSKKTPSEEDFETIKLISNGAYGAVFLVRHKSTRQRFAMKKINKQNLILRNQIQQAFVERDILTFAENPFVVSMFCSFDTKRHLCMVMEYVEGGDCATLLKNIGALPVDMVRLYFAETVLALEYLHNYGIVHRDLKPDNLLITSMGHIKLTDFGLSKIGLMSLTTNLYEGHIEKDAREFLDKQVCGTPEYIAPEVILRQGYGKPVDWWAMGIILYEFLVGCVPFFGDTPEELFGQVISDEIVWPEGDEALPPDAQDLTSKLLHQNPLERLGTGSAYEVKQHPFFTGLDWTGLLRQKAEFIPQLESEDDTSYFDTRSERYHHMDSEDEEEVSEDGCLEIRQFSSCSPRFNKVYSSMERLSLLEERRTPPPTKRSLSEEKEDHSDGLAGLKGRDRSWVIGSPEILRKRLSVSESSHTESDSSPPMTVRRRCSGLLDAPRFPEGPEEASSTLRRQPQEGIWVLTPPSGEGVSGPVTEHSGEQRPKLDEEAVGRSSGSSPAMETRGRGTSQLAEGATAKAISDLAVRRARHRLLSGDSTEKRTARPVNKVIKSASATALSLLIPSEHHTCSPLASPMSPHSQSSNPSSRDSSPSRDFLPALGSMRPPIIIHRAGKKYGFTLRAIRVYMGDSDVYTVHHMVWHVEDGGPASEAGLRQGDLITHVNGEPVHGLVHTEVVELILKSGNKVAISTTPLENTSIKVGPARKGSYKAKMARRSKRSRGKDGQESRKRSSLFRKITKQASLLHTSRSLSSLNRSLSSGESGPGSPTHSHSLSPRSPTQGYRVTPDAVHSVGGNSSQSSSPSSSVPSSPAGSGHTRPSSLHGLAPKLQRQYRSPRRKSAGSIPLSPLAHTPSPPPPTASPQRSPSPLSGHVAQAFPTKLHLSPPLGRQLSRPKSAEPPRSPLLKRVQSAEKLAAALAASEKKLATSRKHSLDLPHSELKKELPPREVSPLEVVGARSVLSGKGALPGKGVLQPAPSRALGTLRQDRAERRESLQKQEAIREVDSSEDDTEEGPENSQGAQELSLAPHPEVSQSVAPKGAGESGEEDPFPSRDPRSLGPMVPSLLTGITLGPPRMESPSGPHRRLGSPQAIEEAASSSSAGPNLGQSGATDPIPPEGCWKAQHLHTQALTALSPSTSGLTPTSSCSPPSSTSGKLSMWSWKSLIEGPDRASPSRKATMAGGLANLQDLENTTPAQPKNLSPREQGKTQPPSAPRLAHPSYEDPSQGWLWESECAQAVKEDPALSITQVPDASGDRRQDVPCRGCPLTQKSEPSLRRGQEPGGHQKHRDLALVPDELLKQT
Sequence of UniProt Q9BTE3 (Q9BTE3 whole entry, looked up): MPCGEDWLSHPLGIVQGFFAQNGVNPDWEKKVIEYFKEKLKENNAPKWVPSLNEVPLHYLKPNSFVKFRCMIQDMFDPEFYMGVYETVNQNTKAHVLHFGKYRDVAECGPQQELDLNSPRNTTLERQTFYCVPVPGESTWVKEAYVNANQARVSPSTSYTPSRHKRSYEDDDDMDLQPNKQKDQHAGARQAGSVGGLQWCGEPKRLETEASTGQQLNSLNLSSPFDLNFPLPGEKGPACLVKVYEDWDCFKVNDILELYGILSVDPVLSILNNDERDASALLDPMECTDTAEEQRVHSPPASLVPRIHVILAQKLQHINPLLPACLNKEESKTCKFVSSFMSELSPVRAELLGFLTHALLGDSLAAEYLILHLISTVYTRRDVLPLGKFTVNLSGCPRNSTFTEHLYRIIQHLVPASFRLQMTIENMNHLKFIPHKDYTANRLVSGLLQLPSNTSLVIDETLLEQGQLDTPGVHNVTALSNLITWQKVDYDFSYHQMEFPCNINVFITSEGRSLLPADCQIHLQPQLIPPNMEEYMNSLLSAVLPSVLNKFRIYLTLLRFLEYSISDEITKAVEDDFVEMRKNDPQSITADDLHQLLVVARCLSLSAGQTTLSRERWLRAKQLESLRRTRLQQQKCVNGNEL
Sequence of UniProt O60244 (O60244 whole entry, looked up): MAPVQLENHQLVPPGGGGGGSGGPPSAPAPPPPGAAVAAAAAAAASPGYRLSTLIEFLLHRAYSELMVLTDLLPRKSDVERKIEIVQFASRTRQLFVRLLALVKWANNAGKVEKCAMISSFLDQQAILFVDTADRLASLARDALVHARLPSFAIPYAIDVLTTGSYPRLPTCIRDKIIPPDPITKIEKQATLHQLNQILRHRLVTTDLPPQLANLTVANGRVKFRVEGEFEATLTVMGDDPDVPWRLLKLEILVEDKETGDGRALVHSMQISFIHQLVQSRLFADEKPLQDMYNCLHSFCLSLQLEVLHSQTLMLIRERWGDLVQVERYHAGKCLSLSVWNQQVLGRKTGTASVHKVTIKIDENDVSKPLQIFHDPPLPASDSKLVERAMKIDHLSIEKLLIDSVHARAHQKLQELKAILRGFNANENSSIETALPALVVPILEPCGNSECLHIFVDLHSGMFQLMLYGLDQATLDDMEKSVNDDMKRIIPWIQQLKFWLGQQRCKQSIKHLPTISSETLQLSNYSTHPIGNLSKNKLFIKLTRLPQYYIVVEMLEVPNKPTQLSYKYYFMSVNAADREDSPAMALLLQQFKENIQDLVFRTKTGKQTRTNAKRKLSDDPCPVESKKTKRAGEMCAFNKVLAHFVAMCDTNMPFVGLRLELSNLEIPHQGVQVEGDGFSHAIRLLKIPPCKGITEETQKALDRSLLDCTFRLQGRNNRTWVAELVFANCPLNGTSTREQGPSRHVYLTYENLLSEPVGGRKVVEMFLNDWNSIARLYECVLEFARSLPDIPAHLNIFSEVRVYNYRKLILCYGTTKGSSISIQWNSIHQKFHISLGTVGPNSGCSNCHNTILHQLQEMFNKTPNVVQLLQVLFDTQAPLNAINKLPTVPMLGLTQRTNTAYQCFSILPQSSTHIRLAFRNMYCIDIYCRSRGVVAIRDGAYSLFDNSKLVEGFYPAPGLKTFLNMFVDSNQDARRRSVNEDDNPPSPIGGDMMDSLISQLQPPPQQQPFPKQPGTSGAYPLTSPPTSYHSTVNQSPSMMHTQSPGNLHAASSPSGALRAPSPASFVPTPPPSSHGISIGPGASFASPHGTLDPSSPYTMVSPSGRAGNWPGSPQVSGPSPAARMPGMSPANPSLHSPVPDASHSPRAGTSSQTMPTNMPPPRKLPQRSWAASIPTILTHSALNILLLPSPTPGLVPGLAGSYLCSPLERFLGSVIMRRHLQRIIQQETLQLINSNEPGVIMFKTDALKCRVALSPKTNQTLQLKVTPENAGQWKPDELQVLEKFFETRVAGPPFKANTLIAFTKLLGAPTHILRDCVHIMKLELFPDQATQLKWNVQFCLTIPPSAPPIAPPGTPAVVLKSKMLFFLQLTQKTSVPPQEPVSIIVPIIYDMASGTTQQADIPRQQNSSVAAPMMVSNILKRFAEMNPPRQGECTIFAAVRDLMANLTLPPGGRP
Sequence of UniProt Q71SY5 (Q71SY5 whole entry, looked up): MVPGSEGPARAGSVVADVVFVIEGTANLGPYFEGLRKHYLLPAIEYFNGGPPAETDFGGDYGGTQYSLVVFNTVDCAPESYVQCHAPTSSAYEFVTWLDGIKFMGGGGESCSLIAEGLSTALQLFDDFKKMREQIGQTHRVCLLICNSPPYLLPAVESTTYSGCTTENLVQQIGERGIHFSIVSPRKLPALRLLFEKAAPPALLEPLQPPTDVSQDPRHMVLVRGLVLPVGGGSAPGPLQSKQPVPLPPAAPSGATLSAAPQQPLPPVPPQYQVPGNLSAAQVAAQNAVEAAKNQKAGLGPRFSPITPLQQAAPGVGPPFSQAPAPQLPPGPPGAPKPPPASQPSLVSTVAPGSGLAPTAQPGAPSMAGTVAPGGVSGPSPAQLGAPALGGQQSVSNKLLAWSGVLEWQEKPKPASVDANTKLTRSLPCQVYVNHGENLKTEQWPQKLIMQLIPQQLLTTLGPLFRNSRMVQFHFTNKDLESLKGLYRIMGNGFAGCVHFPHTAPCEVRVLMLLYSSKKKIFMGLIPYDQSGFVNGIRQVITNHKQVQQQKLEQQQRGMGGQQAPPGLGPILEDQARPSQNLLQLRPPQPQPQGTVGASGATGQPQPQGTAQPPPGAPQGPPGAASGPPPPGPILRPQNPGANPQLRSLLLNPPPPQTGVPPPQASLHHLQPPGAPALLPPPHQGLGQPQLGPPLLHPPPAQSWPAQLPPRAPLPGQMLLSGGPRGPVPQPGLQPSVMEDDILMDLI
Sequence of UniProt Q16539 (Q16539 whole entry, looked up): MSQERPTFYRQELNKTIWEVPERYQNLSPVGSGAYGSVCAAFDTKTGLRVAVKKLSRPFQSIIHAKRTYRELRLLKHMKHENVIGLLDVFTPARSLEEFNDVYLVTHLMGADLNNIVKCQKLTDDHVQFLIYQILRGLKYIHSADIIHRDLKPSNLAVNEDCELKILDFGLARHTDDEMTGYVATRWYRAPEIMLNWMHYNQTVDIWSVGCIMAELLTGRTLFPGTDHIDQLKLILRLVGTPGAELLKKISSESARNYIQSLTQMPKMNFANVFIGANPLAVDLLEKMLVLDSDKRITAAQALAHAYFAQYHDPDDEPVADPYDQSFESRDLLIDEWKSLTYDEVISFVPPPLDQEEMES

Compound in this assay: CCn1c(C(=O)N(C2CC2)C2CC2)cc2c3c(ncn3C)c(Nc3cc(C)n(C)n3)nc21
Description: log2 fold change, soluble protein after heating vs DMSO (PISA); higher = thermal stabilisation; K562 lysate, 10 uM; active = over 0.2 and 3.5 SD of the protein, either way, in both replicates (recomputed). Put shortly:
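To prepare the extract, K562 pellets were dounce-homogenised in PBS pH 7.4 with 1 mM MgCl2, giving crude material at 1 mg/mL protein. This was treated with 10 μM compound for 30 min, then heated in aliquots for 3 min over 48°C-58°C before pooling and addition of NP-40 to 0.5% at 4°C. Centrifugation at 21,000xg for 90 min left soluble protein in the supernatant, which TMTpro 16plex LC-MS/MS quantified with equalised channel sums. Results are log-two fold changes in thermal stability compared with solvent controls, from duplicates.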
Take MCMBP isoform 2 (UniProt Q9BTE3): the log2 fold change is 0.047 (inactive).
On to MAP4K5 (UniProt Q9Y4K4), for which the log2 fold change is 0.014 (inactive).
On to MACO1 (UniProt Q8N5G2), for which the log2 fold change was 0.025 (inactive).
As for LEPROT (UniProt O15243), the figure is -0.086 (inactive); as for KLHL12 isoform 2 (UniProt Q53G59), 0.118 (inactive).
In the case of LSS (UniProt P48449), the log2 fold change was -0.009 (inactive).
As to KIF4B (UniProt Q2VIQ3), the log2 fold change was 0.009 (inactive).
With MRPL27 (UniProt Q9P0M9), the log2 fold change was -0.006 (inactive).
On to MED25 isoform 3 (UniProt Q71SY5), for which the log2 fold change is -0.046 (inactive).
For MAP7D3 (UniProt Q8IWC1) the value was 0.029 (inactive).
For MITD1 (UniProt Q8WV92) the value was -0.031 (inactive).
For MED14 (UniProt O60244) the value was 0.008 (inactive); for LIMK2 isoform 3 (UniProt P53671), -0.046 (inactive).
For the target LAMP1 (UniProt P11279), the log2 fold change was -0.097 (inactive).
For the target MAPK3 (UniProt P27361), the log2 fold change was -0.031 (inactive).
Regarding MRPL35 (UniProt Q9NZE8), the log2 fold change was 0.005 (inactive).
Consider MAN2B2 (UniProt Q9Y2E5), for which the log2 fold change was -0.022 (inactive).
For MAST2 (UniProt Q6P0Q8) the value was -0.127 (inactive); for MGST3 (UniProt O14880), 0.006 (inactive).
For MAPK14 (UniProt Q16539) the value was -0.052 (inactive); for LRRC7 (UniProt Q96NW7), -0.008 (inactive); for MIF4GD isoform 3 (UniProt A9UHW6), 0.037 (inactive).

Source of the values: the supplement of paper PMC10849652.
